# PubChem BioAssay (NCI)
# The panel holds about 79,000 compounds, 15% with a hit somewhere; the sample as a whole holds those more often. Unmarked numbers belong to inactive results. Calls of active or inactive are those of the source. Rule as the data show it: active = growth inhibition above about 70%; inactive = the rest.
# Key:
# [1] = NCI Yeast Anticancer Drug Screen. Data for the rad50 strain (AID 155);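 also: 0% = growth of vehicle-only cultures of the same strain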; settings: S. cerevisiae rad50 strain growth inhibition, active compounds read high
# How it was run: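 Yeast carrying a defined DNA repair defect were exposed to test compounds, and growth was compared with vehicle-treated controls to give percent inhibition.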
# [2] = NCI Yeast Anticancer Drug Screen. Data for the mec2-1 strain (AID 157); settings: S. cerevisiae mec2-1 strain, active compounds read high
# How it was run: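 Each compound was tested on mec2-1 yeast, a strain altered in DNA damage repair or cell cycle control. Growth inhibition is reported relative to vehicle.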
# [3] = NCI Yeast Anticancer Drug Screen. Data for the sgs1 mgt1 strain (AID 161);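 also: 0% = growth of cultures given vehicle only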; settings: S. cerevisiae sgs1 mgt1 strain, active compounds read high
# How it was run: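 Mutant yeast exposed to compound; growth scored against vehicle-only wells.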
# [4] = NCI Yeast Anticancer Drug Screen. Data for the cln2 rad14 strain (AID 165);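 also: 0% = growth equal to vehicle treated cultures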; settings: S. cerevisiae cln2 rad14 strain, active compounds read high
# How it was run: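 Test compounds were added to cln2 rad14 yeast cultures; inhibition of growth was then determined by comparison with vehicle treatment.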
# [5] = NCI Yeast Anticancer Drug Screen. Data for the bub3 strain (AID 167); settings: S. cerevisiae bub3 mutant strain, active compounds read high
# How it was run: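 Compounds were applied to a genetically altered yeast strain carrying a cell-cycle control defect. Growth inhibition was scored against vehicle-treated controls.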
# [6] = NCI Yeast Anticancer Drug Screen. Data for the mlh1 rad18 strain (AID 175); settings: S. cerevisiae mlh1 rad18 strain growth inhibition, active compounds read high
# How it was run: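 Inhibition values reflect reduced growth of mutant yeast versus vehicle-treated controls following compound exposure; the mutations affect DNA damage repair.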
# [7] = at 5.0 µM (retest, dose inferred, filed as 0.5)
# [8] = at 50.0 µM (retest, dose inferred, filed as 5.0)
SMILES,"growth inhibition [1, 7] [%]","growth inhibition [1, 8]",growth inhibition ([1]; at 50.0 µM),"growth inhibition [2, 7] [%]","growth inhibition [2, 8]",growth inhibition ([2]; at 50.0 µM),"growth inhibition [3, 7] [%]","growth inhibition [3, 8]",growth inhibition ([3]; at 50.0 µM),"growth inhibition [4, 7] [%]","growth inhibition [4, 8]",growth inhibition ([4]; at 50.0 µM),"growth inhibition [5, 7] [%]","growth inhibition [5, 8]",growth inhibition ([5]; at 50.0 µM),"growth inhibition [6, 7] [%]","growth inhibition [6, 8]",growth inhibition ([6]; at 50.0 µM)
O=[N+]([O-])c1cc2ccc(O)cc2c2ccccc12,-1,89% (active),93.5% (active),-8,85% (active),94.2% (active),10,86% (active),96.3% (active),-1,60%,95.2% (active),-3,86% (active),96.2% (active),-7,91% (active),93.7% (active)
COc1ccc(C2Cc3cc(OC)ccc3C2=O)cc1 (stereo not given),13,94% (active),45.5%,9,98% (active),29.4%,17,95% (active),56.5%,19,95% (active),23.6%,32,97% (active),96% (active),10,97% (active),57.4%
Clc1ccccc1/C=C/c1nccc2ccccc12,15,98% (active),94.1% (active),-1,99% (active),60.2%,18,98% (active),72.3% (active),15,98% (active),15.1%,64,99% (active),88.5% (active),1,98% (active),94.2% (active)
CN(CCC1CCCCC1)CCC1CCCCC1,21,89% (active),97.9% (active),9,72% (active),80.3% (active),35,97% (active),97.2% (active),14,73% (active),77.6% (active),30,97% (active),96.5% (active),11,89% (active),93.6% (active)
CC(C)OP(=O)(CCCCCCCCC/C=C/c1ccc2c(c1)OCCOCCOCCOCCO2)OC(C)C,20,98% (active),97.8% (active),4,99% (active),92.3% (active),-4,98% (active),98.2% (active),7,98% (active),97.3% (active),-11,99% (active),98.3% (active),24,99% (active),98.1% (active)
Cc1ccc(C(=O)N2CCN(C(=O)c3ccc(C)cc3)c3ccccc32)cc1,-14,6%,42.5%,-13,-19%,33.7%,-10,30%,40.8%,-7,14%,36.6%,-3,43%,75.8% (active),-26,14%,18.9%
CCn1cnc2[nH]cc(C#N)c2c1=O,-150,13%,7.7%,-50,-40%,-15.1%,-64,-33%,5.6%,-54,-46%,34.2%,-67,-59%,-19.2%,-123,-86%,36.7%
Oc1ccc(-c2ccccc2)cc1O,23,99% (active),76.1% (active),13,100% (active),82% (active),12,99% (active),89% (active),-3,99% (active),1.55%,-6,99% (active),46.5%,27,99% (active),81.4% (active)
CC1=C(C(=O)Nc2ccccc2)C(c2ccc(C(C)C)cc2)C(C(=O)Nc2ccccc2)=C(C)N1,0,94% (active),97.5% (active),-3,91% (active),94.6% (active),0,94% (active),47.6%,-13,94% (active),90.8% (active),2,93% (active),91% (active),-3,90% (active),96.2% (active)
CCc1nc(N)nc(N)c1-c1ccc(N2CCCCC2)c([N+](=O)[O-])c1,3,8%,31.3%,6,4%,56.8%,1,3%,13.3%,-6,6%,72.2% (active),-1,-2%,91.7% (active),-1,0%,51%
